Compound activity from PubChem.
An excerpt weighted towards active compounds, which were near 2.8% of everything screened.
HSP90 refold inh = HSP90 refolding inhibition in rabbit reticulocyte lysate; AID 1789; luciferase refolding luminescence, 3 h; actives 0.91% (n = 290,000); inhibition, % at 5.6 µM;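 active = inhibition above the screen-wide mean plus 3 SD, computed separately per campaign, cut at about 16% in these data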;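 note: 0% = DMSO wells and 100% = 60 µM geldanamycin wells; inhibitors lower the luminescence because luciferase stays unfolded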
SENP8 block-1 = SENP8 (human) protease inhibition; Q96LD8; recombinant SENP8, Nedd8 substrate fluorescence; inhibition, % at 20 µM; actives 0.64% (n = 360,000); AID 602440; in the data active = inhibition mostly above about 40%, no sharp cut-off; inactive = mostly below about 27%
Target sequence (Q96LD8 whole entry, looked up): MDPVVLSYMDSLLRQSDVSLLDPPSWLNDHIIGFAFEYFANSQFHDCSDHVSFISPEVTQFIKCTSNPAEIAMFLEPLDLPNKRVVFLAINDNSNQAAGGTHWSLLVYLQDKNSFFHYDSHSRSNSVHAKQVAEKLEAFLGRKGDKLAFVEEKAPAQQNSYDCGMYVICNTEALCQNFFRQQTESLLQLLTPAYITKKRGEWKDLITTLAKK
SENP6 block = inhibitors of human SENP6 protease; actives 1.8% (n = 330,000); inhibition, % at 10 µM; Recombinant SENP6 catalytic domain, aminoluciferin luminescence; AID 2599;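 active = inhibition above about 50% at the single tested dose, limit read from the data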;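 note: plate controls were DMSO wells with enzyme for no effect and DMSO wells lacking enzyme for full effect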
SENP8 block-2 = SENP8 protease inhibition | AID 2540 | purified SENP8, Z-RLRGG-aminoluciferin cleavage, luminescence | actives 1.2% (n = 330,000) | inhibition, % at 10 µM | Q96LD8; in the data active = inhibition above about 50%
Platelet DG rel = platelet dense granule release activity. inhibition, %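 (compounds screened at 7.5 µM in platelet-rich plasma)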. human platelet-rich plasma, SFLLRN dense granule ATP release, luminescence. actives 0.22% (n = 300,000);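 active = mean replicate score, as percent of positive control, at or above 50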
SENP7 block = blocks the human protease SENP7; Q9BQF6; recombinant SENP7, Z-RLRGG-aminoluciferin luminescence, 40 min; inhibition, % at 5 µM; actives 1.5% (n = 330,000); AID 434973;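 active = inhibition above about 50% at the single test dose, limit read from the data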;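 note: plate controls were DMSO with enzyme for no effect and no enzyme buffer wells for full effect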
SENP8 conf = confirmation of human SENP8 protease inhibitors | shares compounds with SENP7 block | Recombinant SENP8, Z-RLRGG-aminoluciferin luminescence, 60 min | inhibition, % at 12.5 µM | actives 40% (n = 6,200);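 active = mean inhibition across replicates above about 50%, limit read from the data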
SENP6 conf = human SENP6 inhibition, confirmed. AID 488915. recombinant SENP6, Z-RLRGG-aminoluciferin luminescence. inhibition, % at 12.5 µM. actives 58% (n = 6,200). shares compounds with SENP7 block
SENP7 confirm = human SENP7 inhibition, confirmed. recombinant SENP7, Z-RLRGG-aminoluciferin luminescence, 40 min. inhibition, % at 12.5 µM. actives 69% (n = 6,200). shares compounds with SENP7 block
Casp3 SENP sel = inhibits human caspase-3 in SENP selectivity test; shares compounds with SENP7 block; inhibition, % at 12.5 µM; actives 60% (n = 6,200); purified caspase-3, Z-DEVD-aminoluciferin luminescence, 60 min;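 active = mean inhibition above about 50%, limit read from the data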;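 note: plate controls were enzyme with DMSO for no effect and wells without caspase-3 for full effect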
Target sequence (P42574 28-227 limits assumed): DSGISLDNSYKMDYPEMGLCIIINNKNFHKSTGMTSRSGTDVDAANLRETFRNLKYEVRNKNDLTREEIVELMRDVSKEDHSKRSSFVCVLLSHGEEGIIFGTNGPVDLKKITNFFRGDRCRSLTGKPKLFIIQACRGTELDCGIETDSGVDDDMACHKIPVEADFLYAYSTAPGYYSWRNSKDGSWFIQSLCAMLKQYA
Luc interf = counter-screen for SENP inhibitors: luminescence interference. shares compounds with SENP7 block. Pre-incubated SENP8/Z-RLRGG-aminoluciferin, luciferase luminescence interference. inhibition, % at 12.5 µM. actives 39% (n = 6,200);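 active = mean inhibition above about 50% when retested at one dose, limit read from the data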;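 note: plate controls were DMSO wells with completed reaction for no effect and substrate without enzyme for full effect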
Starred values were filed as active, the others as inactive; ? = inconclusive; / = no result shown.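 Rule for the calls, unless noted: active = mean inhibition above about 50% in the one-dose retest (limit read from the data); inactive = the rest.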

SMILES	HSP90 refold inh	SENP8 block-1	SENP6 block	SENP8 block-2	Platelet DG rel	SENP7 block	SENP8 conf	SENP6 conf	SENP7 confirm	Casp3 SENP sel	Luc interf
COC(=O)c1cc(C(=O)NCc2ccc3c(c2)OCO3)cc([N+](=O)[O-])c1	1	-1	3	1	2	8	/	/	/	/	/
O=C(Nc1sc2c(c1C(=O)O)CCC2)c1ccccc1	0	-59	88*	94*	3	92*	46	99*	103*	97*	85*
COc1cc(C)ccc1S(=O)(=O)NC(=O)C1(C)CCN1C(=O)COc1ccc(Cl)cc1 (stereo not given)	/	10	/	/	/	/	/	/	/	/	/
O=C(O)c1ccc(/C=N/Nc2ccc(Cl)nn2)cc1	-7	17	72*	65*	-7	76*	19	26	20	81*	10
COc1ccc(/C=C/C(=O)NCC(=O)N/N=C/c2cc(Br)ccc2OC)cc1	2	4	-6	-3	-9	84*	3	0	-1	-2	-2
CC(C)c1cccc(C(C)C)c1NC(=O)CCN1C(=O)NC2(CCCC2)C1=O	/	9	8	1	/	7	/	/	/	/	/
CN(C)c1ccc(C=Nc2ccccc2C(N)=O)cc1	10	-274	93*	89*	/	96*	45	90*	101*	95*	32
COC(=O)c1cc(NC(=O)Cn2c(=O)oc3ccccc32)cc(C(=O)OC)c1	-4	-1	-70	-3	-1	-11	/	/	/	/	/
O=C(Nc1ccc2c(c1)OCO2)OCc1ccccc1	1	15	-22	38	12	60*	52*	51*	82*	53*	34
COc1ccc2nc(NC(=S)N(C)C)sc2c1	0	18	81*	67*	2	76*	80*	79*	94*	69*	79*
COc1ccc(CN2C(=O)Cc3c2nc(N)c2c(N)nc(N4CCCCC4)c(C#N)c32)cc1	4	/	61*	4	6	-2	12	12	7	4	0
CN(C)N(C(=O)c1cc(-c2cccs2)nn1-c1ccccc1)C1CCS(=O)(=O)C1 (stereo not given)	/	17	-14	-7	/	-7	/	/	/	/	/
CC(N)=Nc1ccc([N+](=O)[O-])cc1	-9	17	2	4	6	2	/	/	/	/	/
O=C(Nc1ccccc1)Nc1ccc2c(c1)CCC2	-2	4	84*	62*	5	80*	48	57*	91*	60*	81*
Cc1cc(C)c(C(=O)COC(=O)[C@H](C)Nc2ccc(C(F)(F)F)cc2[N+](=O)[O-])c(C)c1	5	14	-1	-3	3	-1	/	/	/	/	/
O=C(O)c1ccc(-c2noc(-c3cccc(Cl)c3)n2)cc1	/	11	97*	98*	/	97*	98*	99*	102*	98*	95*
CC(=O)Cc1nsc(NC(=O)c2ccc(-c3ccccc3Cl)o2)n1	4	-91	31	57*	0	45	83*	79*	92*	66*	66*
O=C(NCC1CCCCC1)c1ccc2nc([C@@H]3O[C@H](CO)[C@H](O)[C@H](O)[C@H]3O)[nH]c2c1	/	13	/	/	/	/	/	/	/	/	/
COCCCOc1cc(NCc2ccccc2)c2ncn(C(C)C)c2c1	/	22	-9	-8	/	4	/	/	/	/	/
N/C(=N\OC(=O)c1ccc2ccccc2c1)c1cccc([N+](=O)[O-])c1	0	7	1	-13	-4	16	/	/	/	/	/
CC(=O)c1sc(NC(=O)c2oc3ccc(F)cc3c2C)nc1C	/	-469	45	57*	/	80*	37	39	17	50*	16
Oc1c(Br)cc(Br)cc1CNc1cccc2cccnc12	13	-70	85*	91*	-5	88*	4	21	22	4	-3
O=C(N/N=C/C(Cl)=C/c1ccccc1)c1ccncc1	1	-5	4	-2	1	-1	/	/	/	/	/
O=C(CCc1ccccc1)c1ccc2c(c1)OCCCO2	-4	14	58*	21	6	42	42	42	76*	38	37
Cc1csc(NC(=O)c2ccccc2O)n1	-1	-399	10	-3	5	6	/	/	/	/	/
SMILES	HSP90 refold inh	SENP8 block-1	SENP6 block	SENP8 block-2	Platelet DG rel	SENP7 block	SENP8 conf	SENP6 conf	SENP7 confirm	Casp3 SENP sel	Luc interf
COc1ccc(-c2noc(-c3ccc4c(c3)OCO4)n2)cc1	-3	-24	-50	6	2	73*	38	33	47	61*	22
COc1ccc(OCc2cc(C(=O)N3CCOCC3)no2)c(Cl)c1	0	21	-4	-6	-5	-8	/	/	/	/	/
O=C(Nc1ccc(Cl)cc1)C1=Cc2ccccc2OC1	-2	-19	66*	45	-15	45	53*	62*	87*	35	34
O=C(O)/C=C/c1cccc(NC(=O)c2ccc(Cl)cc2)c1	-3	15	74*	61*	15	59*	66*	63*	88*	84*	71*
O=C1CC(O)(C(F)F)Oc2ccc3ccccc3c21 (stereo not given)	2	-457	29	0	-1	8	/	/	/	/	/
COC(=O)CCCC1=CC2=CC(=O)C(C)(OC(=O)c3cccs3)C(=O)C2=CN1C1CCCCC1 (stereo not given)	/	27	4	5	-2	-6	/	/	/	/	/
COc1cccc(-c2cc3nc(-c4ccccc4)cc(=O)n3[nH]2)c1	3	-328	87*	85*	1	51*	-9	85*	79*	84*	16
O=C(O)CN1C(=O)/C(=C/c2ccsc2)SC1=S	-3	13	8	1	-1	2	/	/	/	/	/
Cc1ccc(C(=O)N/C(=C\c2ccc(-c3ccccc3[N+](=O)[O-])o2)C(=O)NCCCN(C)C)cc1	1	-6	50*	26	11	15	13	35	13	2	0
c1ccc(Nc2ccccc2)cc1	/	9	-1	-4	-10	6	/	/	/	/	/
O=C(CCCC(=O)c1ccc(O)cc1)c1ccc(O)cc1	/	16	93*	89*	11	74*	92*	92*	101*	92*	92*
CCn1cnc2cc(NCc3nc4ccccc4n3C)ccc21	13	-20	72*	68*	46	3	78*	77*	93*	92*	78*
O=C(/C=C/Nc1ccc(F)cc1)c1ccco1	-2	-336	83*	74*	24	69*	84*	82*	96*	89*	79*
Cc1ccnc(NC(=O)c2ccc(OCC3CCCO3)cc2)c1 (stereo not given)	/	5	84*	75*	?	83*	82*	82*	97*	94*	61*
